The values below come from patent US20150152398, “Endoribonuclease and Methods of Use Thereof” (The Regents of the University of California, published 2015).

In the first test the target is T1, TtCas6A (TTHA0078, Cas6) (Thermus thermophilus HB8).
T1 chain: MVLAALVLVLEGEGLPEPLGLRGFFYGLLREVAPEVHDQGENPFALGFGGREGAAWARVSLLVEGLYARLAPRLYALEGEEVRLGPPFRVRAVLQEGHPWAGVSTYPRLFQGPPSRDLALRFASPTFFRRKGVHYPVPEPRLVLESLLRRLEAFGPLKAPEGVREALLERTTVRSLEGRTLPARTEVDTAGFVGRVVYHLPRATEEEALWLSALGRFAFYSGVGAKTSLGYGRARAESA
Briefly: EMSA; Kd in FIG. 24C only. The following applies: chain copies: 2 stated (dimer in solution); hairpin; ssRNA; [17,28]. The text has this: FIG. 22 illustrates that TtCas6A and TtCas6B both cleave repeats R1 and R3 and retain their cleaved products. (A) Sequences and predicted secondary structures of T. thermophilus CRISPR repeats. Sites of cleavage are indicated with blue arrows. TtCas6e (TTHB192) cleaves repeat R2, while TtCas6A (TTHA0078) and TtCas6B (TTHB231) both cleave repeats R1 and R3. (B) Cleavage product binding affinities of TtCas6A and TtCas6B enzymes. Maltose binding protein (MBP)-fused TtCas6A or TtCas6B were bound to in 5′-radiolabelled, vitro transcribed R1 and R3 RNAs. Bound and unbound fractions were resolved by electrophoresis on a native polyacrylamide gel and visualized by phosphorimaging. The data for these and all subsequent binding assays were fit with standard binding isotherms (solid line). Error bars on each data point denote standard error of the mean (SEM) from three independent experiments. (C) Experiments to confirm single turnover. RNA cleavage assays were carried out at indicated protein:RNA ratios. RNA cleavage was monitored using denaturing polyacrylamide gel electrophoresis. The data from these and all subsequent endoribonuclease activity assays were fit with single exponential curves to yield first-order rate constants. (Top to bottom: FIG. 22A, SEQ ID NOs: 1, 2, 55).
To test the importance of the stem sequence for substrate RNA recognition by TtCas6A, a series of EMSAs was performed using R1 repeat-derived RNAs that carried single base pair substitutions (C-G→A-U). All mutant RNAs contained the complete 5′ segment and additional two nucleotides downstream of the cleavage site. Compared to the wild-type RNA, substitution of any of the four C-G base pairs in the stem led to about five-fold decrease in affinity (FIG. 24C). This is consistent with the observation that the lower three C-G base pairs are specifically read out by Arg129. The binding defect observed upon mutation of the closing (uppermost) base pair could be due to loss of stability of the stem-loop structure, which is determined by the closing base-pair (Serra et al, 1993). […]
Consider GUUGCAAGGGAUUGAGACCCGUAAGGGUAU, for which the binding signal was ~5 fold lower affinity than wild-type RNA.

The test is the same for the next values; noted with them: chain copies: 2 stated (dimer in solution); hairpin; ssRNA; [18,27].
GUUGCAAGGGAUUGAGCACCGUAAGGUGAU: the binding signal was ~5 fold lower affinity than wild-type RNA.

Staying with this test, now noted: chain copies: 2 stated (dimer in solution); hairpin; ssRNA; [19,26].
Take GUUGCAAGGGAUUGAGCCACGUAAGUGGAU: the binding signal was ~5 fold lower affinity than wild-type RNA.
